In the library only some 3.5% were active in any assay of this set; here they are far more common.
MITF inh: MITF inhibitors, primary screen, biochemical, AlphaScreen, human. 650,000 tested, 0.91% active. inhibition, % at 2.6 µM. AlphaScreen MITF homodimerization, bead proximity signal; in the data active = inhibition above about 50%;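 also: 0% = vehicle wells with protein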
GPR151 ag: activators of human GPR151, primary screen, cell-based, PathHunter beta-arrestin, luminescence | G-protein coupled receptor 151 (Homo sapiens), Q8TDV0 | PathHunter beta-arrestin GPR151 cells | activation, % at 11.2 µM | 650,000 tested, 1% active; in the data active = activation above about 4.9%;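 also: 0% = median of compound wells and 100% = cells with positive control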
Target sequence (Q8TDV0 whole entry, looked up): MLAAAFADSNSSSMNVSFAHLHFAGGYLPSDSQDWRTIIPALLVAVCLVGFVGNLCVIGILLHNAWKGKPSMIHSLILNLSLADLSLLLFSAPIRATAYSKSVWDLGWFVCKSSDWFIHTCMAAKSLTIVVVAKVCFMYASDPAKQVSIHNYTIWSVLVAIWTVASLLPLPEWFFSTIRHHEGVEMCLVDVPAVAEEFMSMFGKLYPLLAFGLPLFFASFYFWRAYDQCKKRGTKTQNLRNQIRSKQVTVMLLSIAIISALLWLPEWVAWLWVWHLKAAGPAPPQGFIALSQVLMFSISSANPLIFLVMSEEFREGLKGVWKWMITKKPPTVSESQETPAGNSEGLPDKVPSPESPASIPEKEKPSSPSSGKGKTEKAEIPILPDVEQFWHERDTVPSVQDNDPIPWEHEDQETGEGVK
TEAD-YAP inh: TEAD-YAP interaction inhibition, primary screen, TEAD-YAP interaction inhibitor project, luminescence, HEK-TIYL cells; TEAD-Gal4/YAP UAS-luciferase luminescence; inhibition, % at 9.12 µM; 640,000 tested, 1.4% active; in the data active = inhibition above about 32%;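 also: 0% = median of test compound wells and 100% = reference inhibitor wells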
FBW7 act: FBW7 E3 ligase activators, primary screen, biochemical, AlphaScreen, human; F-box/WD repeat-containing protein 7 (Homo sapiens), Q969H0; 650,000 tested, 0.13% active; AlphaScreen FBW7–phospho-cyclin E peptide binding, activator screen; normalized activity (activation), % at 26.1 µM; AID 1259310, 2017; in the data active = normalized activity above about 1.9%;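 also: purified mutant Fbw7 with reduced substrate affinity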
MITF confirm: MITF inhibitors, retest of hits, confirmation, biochemical, AlphaScreen, triplicate; shares compounds with MITF inh; AlphaScreen MITF homodimerization, biotin/His-MITF beads; AID 1259372, 2018; 4,700 tested, 16% active; inhibition, % at 2.6 µM;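 active = inhibition above a cutoff derived from the DMSO control wells, cut at about 28% in these data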;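 also: 0% = MITF dimer wells with DMSO only; inhibitors lower the bead chemiluminescence by keeping MITF from dimerizing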
AlphaScreen intf2: AlphaScreen optical interference compounds, counter-screen for MITF inhibitor project, biochemical, triplicate; shares compounds with MITF inh; LysRS AlphaScreen counterscreen, signal interference; inhibition, % at 2.6 µM; 4,700 tested, 7.6% active; AID 1259376, 2018;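 active = inhibition above a cutoff derived from the DMSO control wells, cut at about 30% in these data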
Numbers without * were called inactive; x = not tested or not shown.

SMILES	MITF inh	GPR151 ag	TEAD-YAP inh	FBW7 act	MITF confirm	AlphaScreen intf2
O=C(CCC1(Cc2ccc(-c3ccccc3)cc2)CCC(=O)N1)NCCCn1ccnc1 (stereo unspecified)	-1	1	-2	0	x	x
CCCN1CCN(C(=O)c2nn(-c3cc(OC)cc(OC)c3)c(=O)c3ccccc23)CC1	65*	-1	15	0	-9	-3
COc1ccc(CN2CCN(C(=O)c3ccccc3F)CC2)cc1Br	54*	0	-3	0	27	-10
CCc1ccc(CN2CCN(S(=O)(=O)c3ccc(C)cc3)CC2)cc1	58*	1	0	1	7	7
Cc1sc2ncn3c(=O)n(CC(=O)NC4CCCC4)nc3c2c1C	-6	-1	0	0	x	x
Cc1cc(C(F)(F)F)nc(-n2nnc(CO)c2CO)n1	-4	0	-6	1	x	x
CCN(CC(=O)Nc1ccc2c(c1)OCCO2)CC(=O)Nc1ccccc1C(F)(F)F	89*	0	2	0	14	15
Cc1ccc(C(C)CCN2CCC3(CC2)CC3C(=O)N2CCc3ccccc3C2)o1 (stereo unspecified)	-12	0	0	0	x	x
C=CCOC(=O)C1=C(C)NC(=S)NC1c1ccccc1OCC (stereo unspecified)	3	-1	1	0	x	x
CCCCN1C(=O)S/C(=C/c2ccc(OC)cc2)C1=O	-11	0	-41	0	x	x
COC1(OC)N=C(N)C2(C#N)C(c3ccc(C)cc3)C12C#N (stereo unspecified)	55*	0	5	0	-2	6
CCOc1ccc(NC(=O)CNS(=O)(=O)c2ccc(C)cc2)cc1	-5	-2	-3	0	x	x
O=C(Nc1ccc(Nc2ccc(-n3cccn3)nn2)cc1)c1ccccc1Cl	58*	1	-1	0	4	8
CCOc1ccccc1CN1CCN(S(=O)(=O)CC)CC1	29	1	7	0	x	x
O=C1CCCN1CCn1cnc2c(NCc3nc4ccccc4[nH]3)nc(Nc3ccccc3)nc21	52*	-1	10	0	1	8
CCOC(=O)C1=C(C)NC2=C(C(=O)CCC2)C1c1ccccc1OC (stereo unspecified)	-8	-1	2	1	x	x
Cc1ccc(N2C(=O)CSC2c2ccc([N+](=O)[O-])cc2)cc1F (stereo unspecified)	0	0	-5	0	x	x
O=C(O)CCNS(=O)(=O)c1ccc(Br)s1	0	-3	-1	0	x	x
Cc1ccc2nc3ccc(N4CCCC4)nn3c(=O)c2c1	1	0	-60	0	x	x
COc1cc(OC)c(OC)cc1CN1CCN(C2CCCCC2)CC1	67*	1	5	0	-2	-7
CC(C)Oc1ccccc1OCCN(C)C	75*	0	5	0	7	15
COc1ccc(CN2CCN(C(=O)c3cccnc3)CC2)cc1Br	60*	0	9	0	-6	-9
Cc1ccccc1Nc1cnn(C23CC4CC(CC(C4)C2)C3)c(=O)c1Cl	-17	0	-10	0	x	x
COc1cccc(C(=O)Nc2nnc(-c3ccc(F)cc3)o2)c1OC	1	0	-5	0	x	x
O=C(COc1cccc(Cl)c1)NCCc1ccccc1	14	0	-13	0	x	x
SMILES	MITF inh	GPR151 ag	TEAD-YAP inh	FBW7 act	MITF confirm	AlphaScreen intf2
O=C(CCC1CCCC1)N1CCN(Cc2cccc(F)c2)CC1	63*	0	5	0	-10	-8
CCCCOc1ccc(-c2nn(-c3ccccc3)cc2/C=c2\sc3nc(=O)c(C)nn3c2=O)cc1C	-24	0	9	0	x	x
CCn1c2ccccc2c2cc(CNCCc3ccc(OC)c(OC)c3)ccc21	21	0	8	0	x	x
[O-]/[N+](=C\c1ccc(F)cc1)c1ccccc1	-1	-1	6	0	x	x
O=c1oc2ccc3ccccc3c2cc1-c1nc(-c2ccc([N+](=O)[O-])cc2)n[nH]1	72*	1	5	0	7	13
COc1cccc(N(CCCN2C(=O)c3cccc4cccc(c34)C2=O)C(=O)c2cccc([N+](=O)[O-])c2)c1	2	1	-3	0	x	x
CN(Cc1ccccc1)c1cc(-c2ccccn2)nc(-c2ccccn2)n1	79*	3	40*	-1	37*	81*
CCn1c(Sc2ccc(C=O)cc2[N+](=O)[O-])nnc1-c1ccco1	4	-1	1	0	x	x
Fc1cccc(CN2CCN(C3CCCC3)CC2)c1	52*	0	3	0	-17	-8
CC(C)(C)n1nnnc1C(c1ccc2ncccc2c1)N1CCOCC1 (stereo unspecified)	54*	0	-28	0	9	5
Cc1[nH]c(=O)[nH]c(=O)c1NC(=O)CSc1nccc(-c2ccccc2)n1	-5	0	1	0	x	x
COc1ccccc1NC(=O)CC(NCc1ccccn1)C(=O)O (stereo unspecified)	100*	1	-6	0	106*	100*
COc1ccc(CN2CCN(Cc3ccccc3OC)CC2)c(OC)c1	78*	1	4	0	9	15
CCOc1ccc(CN2CCN(Cc3ccc(OC)c(OC)c3OC)CC2)cc1	66*	-1	13	0	4	2
Cc1nnc(SCC(=O)Nc2ncc(Cc3cccc(C(F)(F)F)c3)s2)n1N	7	1	9	0	x	x
C=CCn1c(=O)/c(=C\C=C2\C=CN(CC)c3ccccc32)s/c1=C\c1sc(-c2ccccc2)c(-c2ccccc2)[n+]1CC	-45	0	2	0	x	x
O=C(O)CCN1C(=O)/C(=C/c2ccc(O)c(O)c2)SC1=S	23	-3	12	0	x	x
Cc1ncc2c(c1CNC(=O)c1cnccn1)CCN(C(=O)C(C)Oc1ccccc1)C2 (stereo unspecified)	7	4	-2	0	x	x
CCOC(=O)c1c(NC(=O)c2ccccc2Cl)sc2c1CCCCC2	-8	0	3	0	x	x
COCCNCCOCCOc1c(C)cc(C)cc1Cl	53*	0	6	0	4	12
CCN1C(=O)NC(c2ccc([N+](=O)[O-])cc2)C(C(=O)OCCc2ccccc2)=C1C (stereo unspecified)	76*	-1	-10	1	2	22
COc1ccc2c(c1)N(C(N)=S)C(C)(C)C=C2C	90*	1	12	-1	73*	57*
Cc1cc(C(C)(C)C)ccc1OCCN(C)C	84*	2	2	0	25	9
COc1ccc(C(O)c2nccn2C)cc1OC (stereo unspecified)	3	0	-3	0	x	x
